SMILES strings stand for the structures. About 3,300 (8.5%) of roughly 39,000 compounds were called active. Many of the other results were omitted from the sample, so actives are more common in it than they were.

The test system of this experiment is HepG2. In words: cytotoxicity call (relative viability < 0.9). As to conditions: 10 µM.
Consider `Cn1cnc(CCNC(=O)C[C@H]2CC[C@@H]3[C@H](COC[C@@H](O)CN3C(=O)C3CC3)O2)c1`, for which the cytotoxicity call was “inactive”.

On to `C[C@@H]1CCCCO[C@H](CN(C)Cc2ccc(C(=O)O)cc2)[C@@H](C)CN([C@H](C)CO)C(=O)c2cc(NC(=O)Nc3ccc(F)cc3)ccc2O1`, for which the cytotoxicity call is “inactive”.

Consider `CO[C@@H]1CN(C)C(=O)c2ccc(NC(=O)NC(C)C)cc2OC[C@H](C)N(Cc2ccc(-c3ccccn3)cc2)C[C@@H]1C`, for which the cytotoxicity call is “inactive”.

As to `C[C@H](CO)N1C[C@H](C)[C@H](CN(C)C(=O)NC2CCCCC2)Oc2c(NS(=O)(=O)c3cn(C)cn3)cccc2C1=O`, the cytotoxicity call is “inactive”.

Take `CC(C)NC(=N)NC(=N)Nc1ccc(Cl)cc1.Cl`: the cytotoxicity call is “active”.

For `COc1ccc(CN(C)C[C@@H]2OCCCC[C@@H](C)Oc3ccc(NC(=O)Nc4cccc5ccccc45)cc3C(=O)N([C@@H](C)CO)C[C@H]2C)cc1`, the cytotoxicity call is “active”.

Regarding `C[C@@H]1CN([C@@H](C)CO)C(=O)c2cccc(NC(=O)Nc3cccc4ccccc34)c2O[C@H]1CN(C)C(=O)Nc1ccccc1`, the cytotoxicity call was “active”.

For the compound `C[C@@H]1CCCCO[C@H](CN(C)Cc2ccc(Cl)c(Cl)c2)[C@@H](C)CN([C@H](C)CO)C(=O)c2cc(NC(=O)CCC(F)(F)F)ccc2O1`, the cytotoxicity call is “inactive”.

For the compound `Cn1nnnc1SCC(=O)NC(C)(C)C`, the cytotoxicity call is “inactive”.

In the case of `CC1=C(C(=O)OCCN(Cc2ccccc2)c2ccccc2)[C@H](c2cccc([N+](=O)[O-])c2)C(P2(=O)OCC(C)(C)CO2)=C(C)N1`, the cytotoxicity call is “inactive”.

As for `COc1ccc(S(=O)(=O)N(C)C[C@@H]2Oc3ccc(NC(=O)NC(C)C)cc3CC(=O)N([C@@H](C)CO)C[C@H]2C)cc1`, the cytotoxicity call was “inactive”.

As for `COc1ccc2c3c(n(c2c1)C)[C@@H](CO)N(CC1CCCC1)C[C@]13CCN(CC1)C(=O)Nc1ccccc1`, the cytotoxicity call was “active”.

In the case of `C[C@H](CO)N1C[C@H](C)[C@@H](CN(C)C(=O)Cc2ccccc2)OCCCC[C@H](C)Oc2ccc(NC(=O)NC3CCCCC3)cc2C1=O`, the cytotoxicity call is “inactive”.

For `Cc1ccc(S(=O)(=O)N(C)C[C@@H]2OCCCC[C@H](C)Oc3ccc(NC(=O)NC4CCCCC4)cc3C(=O)N([C@@H](C)CO)C[C@@H]2C)cc1`, the cytotoxicity call was “inactive”.

Regarding `COCC#Cc1ccc2c(c1)O[C@@H](CN(C)C(=O)Nc1ccccc1F)[C@@H](C)CN([C@@H](C)CO)S2(=O)=O`, the cytotoxicity call was “inactive”.

Regarding `O=C(C[C@@H]1CC[C@H](NC(=O)c2ccc(F)cc2)[C@@H](CO)O1)NCc1ccncn1`, the cytotoxicity call is “inactive”.

Regarding `COc1ccc(NC(=O)N(C)C[C@@H]2OCc3cnnn3CCCC(=O)N([C@H](C)CO)C[C@H]2C)c(OC)c1`, the cytotoxicity call was “inactive”.

As to `C[C@@H]1CN([C@H](C)CO)C(=O)Cc2cc(NC(=O)CCCCCC(=O)Nc3ccccc3N)ccc2O[C@H]1CN(C)S(=O)(=O)c1cn(C)cn1`, the cytotoxicity call was “inactive”.

Turning to `C[C@@H]1CN([C@H](C)CO)C(=O)c2cc(C#Cc3cccc(F)c3)cnc2O[C@@H]1CN(C)C(=O)C1CCOCC1`, the cytotoxicity call was “inactive”.

For the compound `C[C@@H]1CN([C@@H](C)CO)C(=O)c2cc(NS(=O)(=O)c3ccccc3)ccc2O[C@@H]1CN(C)Cc1ccc(Oc2ccccc2)cc1`, the cytotoxicity call is “active”.

In the case of `CN1C(=O)c2cc(NC(=O)C3CCOCC3)ccc2OC[C@H]2O[C@H](CC(=O)NCc3ccccc3F)CC[C@H]21`, the cytotoxicity call was “inactive”.

As to `CN1CCN(C(=O)C[C@@H]2CC[C@H]3[C@@H](COC[C@@H](O)CN3C(=O)C3CC3)O2)CC1`, the cytotoxicity call is “inactive”.

In the case of `Nc1nc(=O)c2nc(CNc3ccc(C(=O)NC(CCC(=O)O)C(=O)O)cc3)cnc2[nH]1` (stereo not given), the cytotoxicity call is “inactive”.

Consider `COc1ncc(NC(=O)C2CC2)c(OC)n1`, for which the cytotoxicity call was “inactive”.

Regarding `C[C@@H]1CN([C@H](C)CO)C(=O)c2cccc(NC(=O)Nc3ccc(C(F)(F)F)cc3)c2O[C@@H]1CN(C)C(=O)Nc1ccc(F)cc1`, the cytotoxicity call is “inactive”.

Regarding `C[C@H]1CN([C@@H](C)CO)C(=O)c2cc(NS(=O)(=O)c3ccc(Cl)cc3)ccc2O[C@H]1CN(C)Cc1ccc(C(=O)Nc2ccccc2N)cc1`, the cytotoxicity call is “inactive”.

Regarding `c1ccc(Oc2nnc(-c3ccccc3)c3ccccc23)cc1`, the cytotoxicity call is “inactive”.

Consider `CN1CCN(C(=O)C[C@H]2CC[C@@H]3[C@H](COC[C@@H](O)CN3Cc3ccc(Oc4ccccc4)cc3)O2)CC1`, for which the cytotoxicity call is “active”.

As to `Cc1ccc(S(=O)(=O)Nc2cccc3c2O[C@H](CN(C)C(=O)Nc2ccc(C(F)(F)F)cc2)[C@H](C)CN([C@H](C)CO)C3=O)cc1`, the cytotoxicity call was “inactive”.

As for `C[C@@H]1CN([C@@H](C)CO)C(=O)c2cc(NC(=O)Nc3ccc(F)cc3)ccc2O[C@@H]1CN(C)Cc1ccc(Oc2ccccc2)cc1`, the cytotoxicity call was “active”.

As to `Cc1c(C(N)=O)nnn1-c1ccc(F)cc1`, the cytotoxicity call was “inactive”.

On to `Cc1ccc(S(=O)(=O)N[C@@H]2CC[C@H](CC(=O)N3CCC(Cc4ccccc4)CC3)O[C@@H]2CO)cc1`, for which the cytotoxicity call is “inactive”.

Consider `C[C@@H]1CN([C@H](C)CO)C(=O)Cc2cc(NS(=O)(=O)c3cn(C)cn3)ccc2O[C@@H]1CN(C)C(=O)NC1CCCCC1`, for which the cytotoxicity call is “inactive”.

For `NCCCn1c2c(c3ccccc31)CCCC2`, the cytotoxicity call was “active”.

As for `C[C@H]1CN([C@@H](C)CO)C(=O)c2cc(NC(=O)Cc3cn(C)c4ccccc34)ccc2O[C@@H]1CN(C)C(=O)Nc1ccc(C(F)(F)F)cc1`, the cytotoxicity call was “active”.

Turning to `C=C(C)C1CCC2(C)CCC3(C)C(CCC4C5(C)CCC(O)C(C)(C)C5CCC43C)C12` (stereo not given), the cytotoxicity call was “inactive”.

Regarding `C[C@H](CO)N1C[C@H](C)[C@H](CN(C)S(=O)(=O)c2cn(C)cn2)Oc2cc(C#Cc3ccccc3)ccc2S1(=O)=O`, the cytotoxicity call is “inactive”.

For `Cc1noc(C)c1S(=O)(=O)N(C)C[C@H]1OCCCC[C@H](C)Oc2ccc(NC(=O)Nc3ccc(C(F)(F)F)cc3)cc2C(=O)N([C@@H](C)CO)C[C@@H]1C`, the cytotoxicity call is “active”.

For the compound `C[C@@H]1CN([C@@H](C)CO)C(=O)c2cc(NC(=O)Nc3ccc4c(c3)OCO4)ccc2O[C@@H](C)CCCCO[C@@H]1CN(C)CC1CCCCC1`, the cytotoxicity call is “inactive”.

As for `Cc1ccc(S(=O)(=O)N(C)C[C@@H]2OCCCC[C@H](C)Oc3ccc(NC(=O)Cc4ccccc4)cc3C(=O)N([C@H](C)CO)C[C@H]2C)cc1`, the cytotoxicity call is “inactive”.

Turning to `COc1ccc(C[C@H](NC(=O)[C@H](C)NC(=O)CN2CCOCC2)C(=O)N[C@@H](Cc2ccccc2)C(=O)[C@@]2(C)CO2)cc1`, the cytotoxicity call is “active”.

As for `CC(C)NC(=O)N(C)C[C@H]1Oc2ccc(NC(=O)CCC(F)(F)F)cc2C(=O)N([C@@H](C)CO)C[C@H]1C`, the cytotoxicity call was “inactive”.

As to `COc1ccc(CN(C)C[C@@H]2Oc3ccc(NC(=O)Nc4cccc5ccccc45)cc3CC(=O)N([C@H](C)CO)C[C@H]2C)cc1`, the cytotoxicity call was “inactive”.

In the case of `COc1ccc(S(=O)(=O)N(C)C[C@@H]2Oc3c(NC(=O)Nc4cccc5ccccc45)cccc3C(=O)N([C@@H](C)CO)C[C@@H]2C)cc1`, the cytotoxicity call is “inactive”.

For `Cc1noc(C)c1S(=O)(=O)N(C)C[C@@H]1OCCCC[C@H](C)Oc2ccc(NS(C)(=O)=O)cc2C(=O)N([C@@H](C)CO)C[C@H]1C`, the cytotoxicity call is “inactive”.

Turning to `Cc1cn2c(=O)c(C(=O)O)cnc2s1`, the cytotoxicity call is “inactive”.

Turning to `C[C@H](CO)N1C[C@H](C)[C@@H](CN(C)C(=O)Nc2ccc(C(F)(F)F)cc2)Oc2ccc(NS(=O)(=O)c3ccc(F)cc3)cc2C1=O`, the cytotoxicity call was “inactive”.

In the case of `Cc1noc(C)c1NC(=O)Nc1ccc2c(c1)CC(=O)N([C@H](C)CO)C[C@@H](C)[C@H](CN(C)Cc1ccc(C(=O)Nc3ccccc3N)cc1)O2`, the cytotoxicity call was “inactive”.

With `COc1ccc(NC(=O)N(C)C[C@H]2OCCCC[C@@H](C)Oc3ccc(NC(=O)c4ccccc4)cc3C(=O)N([C@@H](C)CO)C[C@@H]2C)cc1`, the cytotoxicity call is “inactive”.

Consider `O=C(NCCCO)C(=O)NC[C@H]1COc2ccccc2O1`, for which the cytotoxicity call is “inactive”.

In the case of `Cc1noc(C)c1NC(=O)N(C)C[C@H]1OCCCC[C@@H](C)Oc2ccc(NC(=O)CCC(F)(F)F)cc2C(=O)N([C@H](C)CO)C[C@H]1C`, the cytotoxicity call is “inactive”.

For `C[C@H](CO)N1C[C@H](C)[C@H](CN(C)Cc2ccc(Cl)c(Cl)c2)Oc2ccc(NS(=O)(=O)c3ccc(F)cc3)cc2C1=O`, the cytotoxicity call was “inactive”.

As to `COc1ccc(S(=O)(=O)Nc2ccc3c(c2)C(=O)N([C@@H](C)CO)C[C@H](C)[C@@H](CN(C)C(=O)Nc2cccc4ccccc24)O3)cc1`, the cytotoxicity call is “inactive”.

Consider `C[C@@H]1CN([C@@H](C)CO)C(=O)Cc2cc(NC(=O)Cc3cn(C)c4ccccc34)ccc2O[C@@H]1CN(C)CC1CCCCC1`, for which the cytotoxicity call was “active”.

As for `Cc1ccc(S(=O)(=O)Nc2ccc3c(c2)CC(=O)N([C@H](C)CO)C[C@H](C)[C@H](CN(C)S(=O)(=O)c2cccs2)O3)cc1`, the cytotoxicity call was “inactive”.

Take `C[C@H](CO)N1C[C@H](C)[C@H](CN(C)C(=O)Nc2ccc(C(F)(F)F)cc2)Oc2c(NS(=O)(=O)c3ccc(Cl)cc3)cccc2C1=O`: the cytotoxicity call is “active”.

On to `Cc1ccc(S(=O)(=O)Nc2ccc3c(c2)C(=O)N([C@@H](C)CO)C[C@@H](C)[C@H](CN(C)Cc2ccc(Oc4ccccc4)cc2)O3)cc1`, for which the cytotoxicity call is “inactive”.

In the case of `C[C@@H]1CN([C@H](C)CO)C(=O)c2cccc(NC(=O)Nc3ccc(C(F)(F)F)cc3)c2O[C@H]1CN(C)Cc1ccccc1`, the cytotoxicity call is “inactive”.

With `C[C@@H]1CN([C@@H](C)CO)C(=O)Cc2cc(NC(=O)c3ccncc3)ccc2O[C@H]1CN(C)S(C)(=O)=O`, the cytotoxicity call was “inactive”.

As for `CO[C@@H]1CN(C)C(=O)c2ccc(NC(=O)C3CC3)cc2OC[C@@H](C)N(C(=O)C2CCOCC2)C[C@@H]1C`, the cytotoxicity call was “inactive”.

With `CSc1c(-c2ccc(Cl)cc2)[nH]c2ccccc12`, the cytotoxicity call was “active”.

Turning to `Cn1ccc2ccc(CN)cc21`, the cytotoxicity call is “inactive”.

Turning to `C[C@H](CO)N1C[C@H](C)[C@H](CN(C)S(=O)(=O)c2ccc(F)cc2)OCCCC[C@H](C)Oc2ccc(NS(=O)(=O)c3cn(C)cn3)cc2C1=O`, the cytotoxicity call was “inactive”.

Regarding `C[C@@H]1CN([C@@H](C)CO)C(=O)c2cccc(NC(=O)Nc3ccc(F)cc3)c2O[C@@H]1CN(C)Cc1ccc(Oc2ccccc2)cc1`, the cytotoxicity call is “inactive”.

As to `C[N+](C)(C)CCCCNC(=O)[C@H]1C[C@H]2C(=O)N[C@@H](Cc3ccccc3)C(=O)N2[C@H]1c1cccc(OCCO)c1`, the cytotoxicity call is “inactive”.

On to `C[C@H]1CN([C@@H](C)CO)S(=O)(=O)c2ccc(Br)cc2O[C@H]1CN(C)C(=O)Cc1ccccc1`, for which the cytotoxicity call is “active”.

The values are drawn from the antibiotic and cytotoxicity screens of Wong et al. (2023).
